In PMC12701074:

Key:
Experiment in all cases: cross-linking mass spectrometry
SERBP1 = SERBP1 (UniProt Q8NC51); conditions: SIA, in cells
SF3A3 = SF3A3 (UniProt Q12874); conditions: SIAB, in cells
SF3B5 = SF3B5 (UniProt Q9BWJ5); conditions: in cells
SFSWAP = SFSWAP (UniProt Q12872); conditions: SBAP, in cells
TRRAP = TRRAP (UniProt Q9Y4A5); conditions: in cells
SLC25A22 = SLC25A22 (UniProt Q9H936); conditions: SIAB, in cells
SNRPD2 = SNRPD2 (UniProt P62316); conditions: SBAP;SIAB, in cells
SNRPD3 = SNRPD3 (UniProt P62318); conditions: SIA, in cells
SNX6 = SNX6 (UniProt Q9UNH7); conditions: SIA, in cells
SPTBN1 = SPTBN1 (UniProt Q01082); conditions: SIA, in cells
SRP68 = SRP68 (UniProt Q9UHB9); conditions: SBAP, in cells
SRSF7 = SRSF7 (UniProt Q16629); conditions: SIA, in cells
STK11IP = STK11IP (UniProt Q8N1F8); conditions: SIA, in cells
SYNE2 = SYNE2 (UniProt Q8WXH0); conditions: SIAB, in cells
TMPO = TMPO (UniProt P42167); conditions: SIAB, in cells
TPI1 = TPI1 (UniProt P60174); conditions: SIA, in cells
TSNAX = TSNAX (UniProt Q99598); conditions: SIA, in cells
UBE2K = UBE2K (UniProt P61086); conditions: SIAB, in cells
USP7 = USP7 (UniProt Q93009); conditions: SIA, in cells
VDAC2 = VDAC2 (UniProt P45880); conditions: SBAP;SIAB, in cells
VIM = VIM (UniProt P08670); conditions: in cells
XRCC5 = XRCC5 (UniProt P13010); conditions: in cells
YWHAZ = YWHAZ (UniProt P63104); conditions: SBAP, in cells

XRCC6, P12956, sequence (P12956 whole entry): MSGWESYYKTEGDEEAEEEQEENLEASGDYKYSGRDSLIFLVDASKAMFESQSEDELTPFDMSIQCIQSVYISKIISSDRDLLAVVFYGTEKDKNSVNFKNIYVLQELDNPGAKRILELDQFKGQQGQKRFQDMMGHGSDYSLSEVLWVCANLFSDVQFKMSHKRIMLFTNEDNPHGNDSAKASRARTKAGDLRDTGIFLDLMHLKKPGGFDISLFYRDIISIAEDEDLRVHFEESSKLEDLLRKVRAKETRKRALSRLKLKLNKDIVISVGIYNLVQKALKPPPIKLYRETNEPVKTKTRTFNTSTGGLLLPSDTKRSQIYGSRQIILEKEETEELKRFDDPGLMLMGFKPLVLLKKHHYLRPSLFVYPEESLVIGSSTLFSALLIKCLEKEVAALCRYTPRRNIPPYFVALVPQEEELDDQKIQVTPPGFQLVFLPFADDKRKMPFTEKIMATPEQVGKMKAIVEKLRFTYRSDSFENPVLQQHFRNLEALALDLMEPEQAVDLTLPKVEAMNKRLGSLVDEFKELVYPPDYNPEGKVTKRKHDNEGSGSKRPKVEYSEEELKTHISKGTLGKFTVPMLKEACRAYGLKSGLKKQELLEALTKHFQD
TRRAP, sequence (Q9Y4A5 whole entry): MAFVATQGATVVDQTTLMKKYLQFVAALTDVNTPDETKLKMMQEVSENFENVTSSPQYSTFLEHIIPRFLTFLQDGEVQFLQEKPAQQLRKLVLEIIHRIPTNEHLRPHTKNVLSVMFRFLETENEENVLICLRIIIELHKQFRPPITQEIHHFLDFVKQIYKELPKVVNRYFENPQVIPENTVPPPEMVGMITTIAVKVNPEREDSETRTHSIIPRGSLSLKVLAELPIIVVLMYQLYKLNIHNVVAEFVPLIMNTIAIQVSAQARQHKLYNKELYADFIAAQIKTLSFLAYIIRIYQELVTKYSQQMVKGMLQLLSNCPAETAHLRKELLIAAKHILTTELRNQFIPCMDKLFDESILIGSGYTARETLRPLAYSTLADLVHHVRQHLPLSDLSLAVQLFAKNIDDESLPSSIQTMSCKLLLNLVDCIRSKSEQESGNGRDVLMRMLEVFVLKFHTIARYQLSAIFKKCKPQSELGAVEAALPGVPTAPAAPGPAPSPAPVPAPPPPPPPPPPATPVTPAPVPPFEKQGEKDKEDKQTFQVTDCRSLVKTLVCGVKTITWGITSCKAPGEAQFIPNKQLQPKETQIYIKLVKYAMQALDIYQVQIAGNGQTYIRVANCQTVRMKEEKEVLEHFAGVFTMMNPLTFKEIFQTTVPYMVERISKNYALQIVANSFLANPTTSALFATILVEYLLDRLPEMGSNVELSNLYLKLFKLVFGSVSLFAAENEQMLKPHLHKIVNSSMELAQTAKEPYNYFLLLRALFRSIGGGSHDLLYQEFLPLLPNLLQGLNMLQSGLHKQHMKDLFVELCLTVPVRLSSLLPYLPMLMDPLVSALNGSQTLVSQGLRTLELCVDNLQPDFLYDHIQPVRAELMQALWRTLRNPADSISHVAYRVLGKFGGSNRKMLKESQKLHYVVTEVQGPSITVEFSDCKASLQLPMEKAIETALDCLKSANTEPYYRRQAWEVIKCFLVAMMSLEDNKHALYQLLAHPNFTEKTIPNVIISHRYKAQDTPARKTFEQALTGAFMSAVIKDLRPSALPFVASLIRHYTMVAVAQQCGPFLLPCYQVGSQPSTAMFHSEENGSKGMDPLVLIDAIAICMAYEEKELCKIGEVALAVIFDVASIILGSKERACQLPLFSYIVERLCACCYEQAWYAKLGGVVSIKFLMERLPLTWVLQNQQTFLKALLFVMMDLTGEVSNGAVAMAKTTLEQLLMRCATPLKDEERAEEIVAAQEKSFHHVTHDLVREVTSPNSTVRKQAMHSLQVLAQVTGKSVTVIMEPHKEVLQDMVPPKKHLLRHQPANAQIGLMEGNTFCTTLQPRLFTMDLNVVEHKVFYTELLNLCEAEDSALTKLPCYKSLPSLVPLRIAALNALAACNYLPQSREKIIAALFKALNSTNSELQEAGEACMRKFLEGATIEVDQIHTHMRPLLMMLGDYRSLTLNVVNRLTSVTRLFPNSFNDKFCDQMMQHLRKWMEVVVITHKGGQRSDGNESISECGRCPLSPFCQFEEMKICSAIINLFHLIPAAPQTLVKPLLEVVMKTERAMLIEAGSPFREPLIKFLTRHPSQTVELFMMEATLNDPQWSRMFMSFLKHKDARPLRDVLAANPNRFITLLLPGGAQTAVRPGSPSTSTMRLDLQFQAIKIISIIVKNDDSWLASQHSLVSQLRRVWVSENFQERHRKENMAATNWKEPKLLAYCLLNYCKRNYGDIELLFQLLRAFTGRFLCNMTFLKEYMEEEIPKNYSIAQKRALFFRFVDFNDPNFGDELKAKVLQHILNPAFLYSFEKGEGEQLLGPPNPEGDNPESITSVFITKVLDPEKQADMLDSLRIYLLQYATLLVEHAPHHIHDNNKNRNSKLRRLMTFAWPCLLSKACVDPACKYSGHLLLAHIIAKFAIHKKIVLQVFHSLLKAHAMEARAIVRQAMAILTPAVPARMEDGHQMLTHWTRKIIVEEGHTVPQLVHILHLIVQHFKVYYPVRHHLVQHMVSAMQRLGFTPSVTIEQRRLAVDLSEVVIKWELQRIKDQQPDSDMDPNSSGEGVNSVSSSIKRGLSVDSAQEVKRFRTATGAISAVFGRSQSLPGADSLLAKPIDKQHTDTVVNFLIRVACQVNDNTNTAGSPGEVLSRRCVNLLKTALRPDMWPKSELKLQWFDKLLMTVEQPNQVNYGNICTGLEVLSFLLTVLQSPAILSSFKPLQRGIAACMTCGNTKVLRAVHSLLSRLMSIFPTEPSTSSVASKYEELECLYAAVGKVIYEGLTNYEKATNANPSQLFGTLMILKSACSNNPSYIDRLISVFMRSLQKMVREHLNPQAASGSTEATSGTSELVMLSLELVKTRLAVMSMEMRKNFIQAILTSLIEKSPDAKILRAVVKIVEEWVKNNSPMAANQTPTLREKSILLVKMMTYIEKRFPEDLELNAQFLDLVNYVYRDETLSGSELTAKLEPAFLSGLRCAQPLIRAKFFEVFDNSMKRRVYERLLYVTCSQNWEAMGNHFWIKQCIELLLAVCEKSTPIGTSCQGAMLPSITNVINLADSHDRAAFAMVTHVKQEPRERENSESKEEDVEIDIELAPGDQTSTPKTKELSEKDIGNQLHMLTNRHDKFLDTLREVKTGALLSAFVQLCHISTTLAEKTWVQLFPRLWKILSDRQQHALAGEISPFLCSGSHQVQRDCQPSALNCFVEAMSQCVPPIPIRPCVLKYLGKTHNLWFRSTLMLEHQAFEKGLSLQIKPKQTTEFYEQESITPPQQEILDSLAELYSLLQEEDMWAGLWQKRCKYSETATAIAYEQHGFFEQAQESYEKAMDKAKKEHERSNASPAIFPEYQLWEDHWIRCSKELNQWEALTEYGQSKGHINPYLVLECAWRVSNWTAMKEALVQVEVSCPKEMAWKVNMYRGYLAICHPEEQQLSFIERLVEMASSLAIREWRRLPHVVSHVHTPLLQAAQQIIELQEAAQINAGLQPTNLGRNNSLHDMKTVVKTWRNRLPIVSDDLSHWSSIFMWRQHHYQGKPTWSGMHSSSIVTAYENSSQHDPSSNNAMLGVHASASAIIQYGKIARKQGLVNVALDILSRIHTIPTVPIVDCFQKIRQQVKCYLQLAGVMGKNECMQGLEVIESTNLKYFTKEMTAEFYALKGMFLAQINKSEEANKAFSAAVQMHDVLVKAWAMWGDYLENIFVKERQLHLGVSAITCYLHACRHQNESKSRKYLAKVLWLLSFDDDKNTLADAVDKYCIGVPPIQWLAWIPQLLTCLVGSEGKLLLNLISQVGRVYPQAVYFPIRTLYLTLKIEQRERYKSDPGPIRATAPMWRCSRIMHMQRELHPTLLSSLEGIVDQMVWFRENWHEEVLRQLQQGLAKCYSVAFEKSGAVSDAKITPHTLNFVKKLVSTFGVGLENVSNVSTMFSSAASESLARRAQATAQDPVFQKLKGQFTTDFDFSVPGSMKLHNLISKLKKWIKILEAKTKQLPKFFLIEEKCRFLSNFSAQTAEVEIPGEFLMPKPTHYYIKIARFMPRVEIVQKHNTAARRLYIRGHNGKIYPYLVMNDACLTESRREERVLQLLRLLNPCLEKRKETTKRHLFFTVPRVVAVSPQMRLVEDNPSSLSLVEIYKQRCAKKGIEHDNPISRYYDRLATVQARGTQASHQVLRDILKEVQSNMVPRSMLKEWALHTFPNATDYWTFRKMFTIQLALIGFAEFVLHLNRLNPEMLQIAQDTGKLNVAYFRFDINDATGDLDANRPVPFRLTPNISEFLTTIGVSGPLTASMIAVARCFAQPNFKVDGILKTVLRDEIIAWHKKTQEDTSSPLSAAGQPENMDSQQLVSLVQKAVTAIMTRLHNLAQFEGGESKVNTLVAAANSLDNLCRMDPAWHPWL
VIM, sequence (P08670 whole entry): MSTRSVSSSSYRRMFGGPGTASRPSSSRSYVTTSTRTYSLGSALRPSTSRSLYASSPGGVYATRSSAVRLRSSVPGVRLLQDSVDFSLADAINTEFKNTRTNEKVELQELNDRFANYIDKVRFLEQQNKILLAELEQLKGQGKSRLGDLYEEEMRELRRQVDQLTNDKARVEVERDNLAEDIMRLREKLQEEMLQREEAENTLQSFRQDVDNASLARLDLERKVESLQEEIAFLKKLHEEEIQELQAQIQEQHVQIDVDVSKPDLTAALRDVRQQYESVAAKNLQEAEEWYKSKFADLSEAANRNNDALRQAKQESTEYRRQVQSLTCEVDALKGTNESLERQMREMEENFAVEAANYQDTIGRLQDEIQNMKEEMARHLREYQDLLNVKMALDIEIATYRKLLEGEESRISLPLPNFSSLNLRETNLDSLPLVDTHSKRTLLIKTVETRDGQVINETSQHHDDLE
PHF5A, Q7RTV0, sequence (Q7RTV0 whole entry): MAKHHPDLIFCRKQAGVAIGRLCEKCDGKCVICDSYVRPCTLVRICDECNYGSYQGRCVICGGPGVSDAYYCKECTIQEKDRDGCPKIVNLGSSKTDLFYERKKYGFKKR
SF3B5, sequence (Q9BWJ5 whole entry): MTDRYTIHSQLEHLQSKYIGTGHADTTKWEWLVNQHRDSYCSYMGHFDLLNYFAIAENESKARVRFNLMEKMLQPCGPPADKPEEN

Question: How did the cross-linked residues (SERBP1) turn out when INF2, Q27J81 was run?
Answer: C650 - K52

Question: For SNRPA1, P09661, which cross-linked residues (SF3A3) is on record?
Answer: K221 - C145

Question: PHF5A, Q7RTV0 was tested. Which cross-linked residues (SF3B5; SBAP;SIA) did it give?
Answer: C85 - K17

Question: And the cross-linked residues (SF3B5; SIA)?
Answer: C11 - K17

Question: Which results are given for FASN, P49327?
Answer: cross-linked residues (SFSWAP): C1881 - K654; cross-linked residues (TRRAP; SIA): C2468 - K3285

Question: For SLC25A5, P05141, which cross-linked residues (SLC25A22) is on record?
Answer: K147 - C52

Question: With SNRNP70, P08621 as the substance, how does the cross-linked residues (SNRPD2) read?
Answer: C39 - K88

Question: For RPL14, P50914, which cross-linked residues (SNRPD3) is on record?
Answer: K209 - C20

Question: Which cross-linked residues (SNX6) does the source give for SNX2, O60749 here?
Answer: K487 - C264

Question: For ADD1, P35611, which cross-linked residues (SPTBN1) is on record?
Answer: C525 - K227

Question: Which cross-linked residues (SRP68) does the source give for SRP72, O76094 here?
Answer: K504 - C525

Question: SRSF1, Q07955 was tested. Which cross-linked residues (SRSF7) did it give?
Answer: C148 - K24

Question: Which cross-linked residues (STK11IP) does the source give for S100A11, P31949 here?
Answer: K36 - C827

Question: For PYGB, P11216, which cross-linked residues (SYNE2) is on record?
Answer: K622 - C3664

Question: LMNA, P02545 was tested. Which cross-linked residues (TMPO) did it give?
Answer: K201 - C363

Question: For UTP20, O75691, which cross-linked residues (TPI1) is on record?
Answer: K2042 - C127

Question: With HMGB2, P26583 as the substance, how does the cross-linked residues (TRRAP; SBAP) read?
Answer: K147 - C1727

Question: How did the cross-linked residues (TSNAX) turn out when TSN, Q15631 was run?
Answer: C225 - K27

Question: How did the cross-linked residues (UBE2K) turn out when UBA1, P22314 was run?
Answer: C1040 - K18

Question: With GMPS, P49915 as the substance, how does the cross-linked residues (USP7) read?
Answer: K478 - C315

Question: VDAC1, P21796 was tested. Which cross-linked residues (VDAC2) did it give?
Answer: K197 - C47

Question: What does the source list for NEFL, P07196?
Answer: cross-linked residues (VIM; SIA;SIAB): K267 - C328; cross-linked residues (VIM; SIAB): K224 - C328

Question: Which results are given for XRCC6, P12956?
Answer: cross-linked residues (XRCC5; SBAP): K331 - C296; cross-linked residues (XRCC5; SBAP;SIA): K287 - C296

Question: YWHAE, P62258 was tested. Which cross-linked residues (YWHAZ) did it give?
Answer: K69 - C25
